Screening data (PubChem)
ROC1-CUL1 inh = human ROC1-CUL1 E3 ligase inhibition; in vitro K48 di-Ub FRET, acceptor:donor ratio, 45 min; P62877+Q13616; inhibition, % at 10 µM; 140,000 tested, 0.6% active; in the data active = inhibition above about 25%
Of the large screens only hits and unclear results are named; the others gave an inactive call. This is one part of a sample in which hits are shown more often than they occur.

CCCc1nc(C)cc(N2CCCC(C)C2)n1 (centres undefined)	none
COc1ccc(NC(=O)c2nn(C)c3c2CSc2ccc(C)cc2-3)cc1OC	none
CC1=Nc2nnnn2C(c2cccc(F)c2)C1C(=O)Nc1ccc(Cl)cc1 (centres undefined)	none
Cc1onc(-c2c(F)cccc2Cl)c1C(=O)NCC(C)C	none
O=c1c(Br)c(-n2cc(CO)nn2)cnn1-c1ccccc1	none
O=C1C2C(c3ccc(Br)cc3)OC3(C(=O)c4ccccc4C3=O)C2C(=O)N1c1cccc([N+](=O)[O-])c1 (centres undefined)	ROC1-CUL1 inh 59.3
Cc1cc(=O)oc2cc(OCC(=O)Nc3ccccc3Cl)ccc12	none
CC1C(=NC(=O)CCC(=O)O)C(=O)N(c2ccccc2)N1C (centres undefined)	none
Cc1cc(Br)c(NC(=O)CN2CCC(C)CC2)cc1C	none
CC(C)(C)C1=NS(N2CCOCC2)=NC(N2CCOCC2)=N1 (centres undefined)	none
O=C1NN(c2cccc(F)c2)C(=O)/C1=C\c1ccccc1	none
N#CC1C(=N)Oc2n[nH]c(C34CC5CC(CC(C5)C3)C4)c2C1c1ccc(Br)cc1 (centres undefined)	none
Cc1nn2cc(CCNC(=O)c3ccc(C4CCCN4)s3)nc2s1 (centres undefined)	none
COC12C=CC(CC1)C1C(=O)c3cccc(O)c3C(=O)C12 (centres undefined)	none
CCCc1cc(C(=O)Nc2c(C)cccc2C)n(C)n1	none
COc1ccc(NC(=O)CCC2CCCC2)cc1	none
CCn1nc(C)cc1C(=O)N1CCC(C2CCN(CC(C)C)CC2)C1 (centres undefined)	none
CC(C)(C)c1ccc(/C=C/c2[nH]c(=O)[nH]c(=O)c2[N+](=O)[O-])cc1	ROC1-CUL1 inh 99.1
CC(=O)c1sc(N2C(=O)C(=O)C(C(=O)c3cc4ccccc4o3)C2c2ccc(O)cc2)nc1C (centres undefined)	none
CSc1nc(-c2ccc(C)cc2)[nH]c(=O)c1C#N	none
COC(=O)c1c(C)sc(-c2c(-c3cccc(OC)c3)[nH]c3c2c(=O)[nH]c(=O)n3C)c1O	none
CCCCC(=O)N(c1nc(-c2ccc(OC)cc2)c(C)s1)c1ccccc1C	none
Cn1cc(C(c2cccs2)c2cn(C)c3ccccc23)c2ccccc21	none
CCc1ccc(N2C(=O)/C(=C/c3cccn3-c3cccc(C(=O)O)c3)C(=O)NC2=S)cc1	none
N#Cc1ccccc1OCC(=O)N/N=C/c1ccc([N+](=O)[O-])o1	none
CC(C)c1ccc2c(c1)[C@@H]1C=CC[C@@H]1[C@H](c1ccc(S(=O)(=O)N3CCOCC3)cc1)N2	ROC1-CUL1 inh 31
COC(=O)c1cc(NC(=O)Cc2cccs2)cc(C(=O)OC)c1	ROC1-CUL1 inh 56
c1ccc(NCc2csc3ccccc23)cc1	none
CC(C)N(C(=O)Cn1c(/C=C/c2ccccc2)nc2ccccc21)c1ccccc1	none
COc1cc(/C=C2\C(=O)NN(c3ccccc3)C2=O)cc(Cl)c1OCCCOc1ccccc1	ROC1-CUL1 inh 93.5
CCC(c1ccccc1)c1n[nH]c2c1CN(C(=O)CCc1cnccn1)CC2 (centres undefined)	none
CSc1nsc(SCCC(=O)Nc2ccccc2)n1	none
Cn1c(=O)c2c(nc(NCCN)n2Cc2ccc(Cl)cc2)n(C)c1=O	ROC1-CUL1 inh 27
CCC(NC(=O)c1coc(CN2CCc3ccccc3C2)n1)c1ccncc1 (centres undefined)	none
CC(=O)Nc1cccc(Oc2ccc(C#N)c(C#N)c2)c1	none
O=C1S/C(=C\c2cc(Br)cc(Cl)c2O)C(=O)N1Cc1ccc(F)cc1	ROC1-CUL1 inh 40
CC(C)c1nn2c(N)c(C=C3C=C(Br)C=CC3=O)c(=O)nc2s1	none
Cc1c(N=Cc2cc3c(cc2[N+](=O)[O-])OCO3)cccc1[N+](=O)[O-]	ROC1-CUL1 inh 90.7
Cc1nnc(Cl)c2ccccc12	none
Cc1ccc(NC(=O)c2c(N)sc3c2CCC3)cc1	none
O=C1NC(=Nc2cccc(C(F)(F)F)c2)S/C1=C\c1cc(O)c(O)c(Br)c1	ROC1-CUL1 inh 30.4
CCN(CC1CCN(C2CCN(C)CC2)CC1)C(=O)CCC(=O)c1ccccc1	none
COc1cccc(OCC(O)CNC(=O)C2CC(=O)c3sc(NC(=O)c4ccncc4)nc3C2)c1 (centres undefined)	none
Cn1cc(CN2CCCC(CNC(=O)c3cccs3)C2)cn1 (centres undefined)	none
COc1ccc(-c2cc(-c3ccc(C)cc3)nc3sc(C(=O)Nc4c(C)cc(C)cc4C)c(N)c23)cc1	none
COc1ccc(OC)c(NC(=O)COc2ccc(C)cc2C)c1	none
Cc1ccc(C2C(C#N)C(=N)SC(=N)C2C#N)o1 (centres undefined)	ROC1-CUL1 inh 40
C=CCn1c(COc2ccc(C(C)(C)c3ccccc3)cc2)n[nH]c1=S	none
Cc1ccc(/C=C/C(=O)Nc2ccc(C)c(Cl)c2)o1	ROC1-CUL1 inh 66
Cc1ccc(-c2ccccc2)n1-c1cccc(C(=O)O)c1	none
